Test results from ChEMBL document CHEMBL1961873, “Compounds: GSK PKIS; Assays: Nanosyn kinase panel” (2012).

Key:
[1] = target: Mitogen-activated protein kinase kinase kinase kinase 4 (Homo sapiens) (UniProt O95819); details: at 1 µM;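 note: reported figure is an averaged inhibition value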
[2] = target: Dual specificity mitogen-activated protein kinase kinase 1 (Homo sapiens) (UniProt Q02750); details: at 0.1 µM
[3] = target: Dual specificity mitogen-activated protein kinase kinase 1 (Homo sapiens) (UniProt Q02750); details: at 1 µM
[4] = target: Misshapen-like kinase 1 (Homo sapiens) (UniProt Q8N4C8); details: at 0.1 µM
Chain of Misshapen-like kinase 1 (Homo sapiens) (Q8N4C8 whole entry, looked up): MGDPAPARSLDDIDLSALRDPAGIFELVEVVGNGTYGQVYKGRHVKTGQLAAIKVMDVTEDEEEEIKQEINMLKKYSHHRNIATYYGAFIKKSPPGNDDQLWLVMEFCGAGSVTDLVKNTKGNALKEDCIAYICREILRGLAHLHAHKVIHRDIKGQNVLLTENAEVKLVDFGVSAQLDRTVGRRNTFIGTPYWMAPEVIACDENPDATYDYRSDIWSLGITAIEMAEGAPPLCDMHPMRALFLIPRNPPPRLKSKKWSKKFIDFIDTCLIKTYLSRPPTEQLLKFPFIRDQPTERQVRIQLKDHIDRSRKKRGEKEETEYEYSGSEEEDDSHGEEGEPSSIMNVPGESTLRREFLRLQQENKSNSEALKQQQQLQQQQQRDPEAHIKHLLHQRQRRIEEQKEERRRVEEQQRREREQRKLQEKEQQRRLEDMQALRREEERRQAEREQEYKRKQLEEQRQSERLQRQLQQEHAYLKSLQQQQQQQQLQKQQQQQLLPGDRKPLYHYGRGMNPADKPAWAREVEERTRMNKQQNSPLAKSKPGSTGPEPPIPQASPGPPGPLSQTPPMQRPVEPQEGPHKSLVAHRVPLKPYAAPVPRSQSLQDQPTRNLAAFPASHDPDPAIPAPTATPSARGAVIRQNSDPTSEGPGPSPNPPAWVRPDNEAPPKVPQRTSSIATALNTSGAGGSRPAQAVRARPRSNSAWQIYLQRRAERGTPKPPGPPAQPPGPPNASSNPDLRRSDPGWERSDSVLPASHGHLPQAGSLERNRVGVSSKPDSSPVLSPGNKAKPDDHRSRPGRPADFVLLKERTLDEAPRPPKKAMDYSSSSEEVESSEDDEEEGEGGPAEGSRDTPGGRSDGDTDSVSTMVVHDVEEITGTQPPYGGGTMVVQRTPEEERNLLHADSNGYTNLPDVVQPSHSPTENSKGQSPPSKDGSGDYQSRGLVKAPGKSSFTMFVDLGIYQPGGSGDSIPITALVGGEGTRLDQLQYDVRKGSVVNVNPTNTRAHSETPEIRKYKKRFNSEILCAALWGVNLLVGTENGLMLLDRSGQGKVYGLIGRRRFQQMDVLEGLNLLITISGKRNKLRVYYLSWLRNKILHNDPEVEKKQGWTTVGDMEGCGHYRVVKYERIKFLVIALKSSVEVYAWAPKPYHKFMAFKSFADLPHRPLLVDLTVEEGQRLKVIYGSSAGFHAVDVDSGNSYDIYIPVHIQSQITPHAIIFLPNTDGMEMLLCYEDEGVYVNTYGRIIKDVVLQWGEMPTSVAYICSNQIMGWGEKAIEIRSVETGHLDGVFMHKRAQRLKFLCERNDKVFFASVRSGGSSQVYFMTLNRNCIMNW

[5] = target: Misshapen-like kinase 1 (Homo sapiens) (UniProt Q8N4C8); details: at 1 µM
[6] = target: T1, Serine/threonine-protein kinase 4 (Homo sapiens) (UniProt Q13043); details: at 0.1 µM
T1 sequence (whole entry): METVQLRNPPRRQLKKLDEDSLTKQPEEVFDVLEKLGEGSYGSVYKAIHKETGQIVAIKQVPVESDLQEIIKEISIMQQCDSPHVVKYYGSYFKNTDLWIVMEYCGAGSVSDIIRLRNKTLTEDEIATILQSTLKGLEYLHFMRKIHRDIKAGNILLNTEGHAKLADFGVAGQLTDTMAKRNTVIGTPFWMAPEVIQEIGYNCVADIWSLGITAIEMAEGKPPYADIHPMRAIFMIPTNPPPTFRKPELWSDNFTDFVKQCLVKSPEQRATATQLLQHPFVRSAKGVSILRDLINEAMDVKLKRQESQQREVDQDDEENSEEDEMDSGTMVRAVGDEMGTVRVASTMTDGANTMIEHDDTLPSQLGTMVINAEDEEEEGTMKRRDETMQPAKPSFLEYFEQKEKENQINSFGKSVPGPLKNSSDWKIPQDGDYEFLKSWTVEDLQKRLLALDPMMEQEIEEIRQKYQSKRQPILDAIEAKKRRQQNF

[7] = target: T1, Serine/threonine-protein kinase 4 (Homo sapiens); details: at 1 µM
[8] = target: T2, Serine/threonine-protein kinase 3 (Homo sapiens) (UniProt Q13188); details: at 0.1 µM
T2 sequence (whole entry): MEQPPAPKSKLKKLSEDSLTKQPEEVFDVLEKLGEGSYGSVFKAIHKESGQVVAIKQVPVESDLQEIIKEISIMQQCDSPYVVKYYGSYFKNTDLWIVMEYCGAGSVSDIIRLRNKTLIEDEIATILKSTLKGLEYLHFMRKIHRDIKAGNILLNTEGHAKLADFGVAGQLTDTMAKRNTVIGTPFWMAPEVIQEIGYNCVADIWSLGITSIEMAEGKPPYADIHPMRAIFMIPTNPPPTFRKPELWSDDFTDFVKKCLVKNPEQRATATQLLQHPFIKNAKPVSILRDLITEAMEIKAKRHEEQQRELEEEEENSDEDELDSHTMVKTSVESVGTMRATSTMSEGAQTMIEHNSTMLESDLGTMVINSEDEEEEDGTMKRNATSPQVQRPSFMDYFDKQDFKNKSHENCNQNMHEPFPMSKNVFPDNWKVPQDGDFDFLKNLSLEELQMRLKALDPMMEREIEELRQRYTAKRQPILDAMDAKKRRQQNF

[9] = target: T2, Serine/threonine-protein kinase 3 (Homo sapiens); details: at 1 µM
[10] = target: Serine/threonine-protein kinase 26 (Homo sapiens) (UniProt Q9P289); details: at 0.1 µM
Chain of Serine/threonine-protein kinase 26 (Homo sapiens) (Q9P289 2-416 limits assumed): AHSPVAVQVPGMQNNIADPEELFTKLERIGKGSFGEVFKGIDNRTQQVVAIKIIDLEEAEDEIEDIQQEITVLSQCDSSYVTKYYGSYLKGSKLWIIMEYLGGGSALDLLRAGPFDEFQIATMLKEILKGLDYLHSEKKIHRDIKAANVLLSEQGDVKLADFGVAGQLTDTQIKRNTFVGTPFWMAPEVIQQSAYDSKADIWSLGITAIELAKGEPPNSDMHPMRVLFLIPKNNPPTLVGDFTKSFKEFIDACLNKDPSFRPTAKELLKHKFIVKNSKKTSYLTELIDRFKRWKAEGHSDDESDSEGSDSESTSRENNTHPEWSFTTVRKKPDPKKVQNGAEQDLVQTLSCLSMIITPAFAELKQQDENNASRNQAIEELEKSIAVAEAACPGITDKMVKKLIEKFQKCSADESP

[11] = target: Serine/threonine-protein kinase 26 (Homo sapiens) (UniProt Q9P289); details: at 1 µM
[12] = target: Serine/threonine-protein kinase PAK 1 (Homo sapiens) (UniProt Q13153); details: at 0.1 µM
Chain of Serine/threonine-protein kinase PAK 1 (Homo sapiens) (Q13153 whole entry): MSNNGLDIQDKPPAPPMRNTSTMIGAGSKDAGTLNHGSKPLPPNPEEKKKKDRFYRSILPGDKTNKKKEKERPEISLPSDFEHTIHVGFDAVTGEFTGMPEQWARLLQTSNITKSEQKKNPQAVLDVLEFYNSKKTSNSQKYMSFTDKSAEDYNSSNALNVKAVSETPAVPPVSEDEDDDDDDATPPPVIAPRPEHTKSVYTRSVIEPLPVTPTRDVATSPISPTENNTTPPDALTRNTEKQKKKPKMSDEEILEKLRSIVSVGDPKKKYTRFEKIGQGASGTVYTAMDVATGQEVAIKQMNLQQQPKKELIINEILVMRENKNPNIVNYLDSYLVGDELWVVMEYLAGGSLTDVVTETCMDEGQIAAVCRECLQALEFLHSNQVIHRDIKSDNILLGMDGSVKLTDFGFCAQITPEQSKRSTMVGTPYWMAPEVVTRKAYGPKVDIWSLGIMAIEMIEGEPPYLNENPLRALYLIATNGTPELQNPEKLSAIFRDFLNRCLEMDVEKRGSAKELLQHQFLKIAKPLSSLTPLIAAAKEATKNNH

[13] = target: Serine/threonine-protein kinase PAK 1 (Homo sapiens) (UniProt Q13153); details: at 1 µM
[14] = target: Serine/threonine-protein kinase PAK 2 (Homo sapiens) (UniProt Q13177); details: at 0.1 µM
Chain of Serine/threonine-protein kinase PAK 2 (Homo sapiens) (Q13177 whole entry): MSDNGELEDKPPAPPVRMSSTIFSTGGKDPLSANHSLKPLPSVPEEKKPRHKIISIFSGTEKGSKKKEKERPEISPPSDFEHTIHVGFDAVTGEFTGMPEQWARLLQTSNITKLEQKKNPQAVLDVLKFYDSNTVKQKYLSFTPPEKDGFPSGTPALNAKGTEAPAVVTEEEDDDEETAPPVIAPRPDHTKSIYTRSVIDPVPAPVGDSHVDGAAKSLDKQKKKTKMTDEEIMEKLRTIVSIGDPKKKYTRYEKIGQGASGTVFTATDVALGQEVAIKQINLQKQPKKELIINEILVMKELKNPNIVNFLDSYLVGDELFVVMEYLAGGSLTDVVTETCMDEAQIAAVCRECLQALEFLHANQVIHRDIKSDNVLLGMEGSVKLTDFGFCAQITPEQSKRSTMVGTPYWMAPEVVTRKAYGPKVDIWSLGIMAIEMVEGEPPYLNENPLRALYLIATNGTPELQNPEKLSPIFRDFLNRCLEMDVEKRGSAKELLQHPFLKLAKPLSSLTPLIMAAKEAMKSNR

[15] = target: Serine/threonine-protein kinase PAK 2 (Homo sapiens) (UniProt Q13177); details: at 1 µM
[16] = target: Serine/threonine-protein kinase PAK 3 (Homo sapiens) (UniProt O75914); details: at 0.1 µM
Chain of Serine/threonine-protein kinase PAK 3 (Homo sapiens) (O75914 whole entry, looked up): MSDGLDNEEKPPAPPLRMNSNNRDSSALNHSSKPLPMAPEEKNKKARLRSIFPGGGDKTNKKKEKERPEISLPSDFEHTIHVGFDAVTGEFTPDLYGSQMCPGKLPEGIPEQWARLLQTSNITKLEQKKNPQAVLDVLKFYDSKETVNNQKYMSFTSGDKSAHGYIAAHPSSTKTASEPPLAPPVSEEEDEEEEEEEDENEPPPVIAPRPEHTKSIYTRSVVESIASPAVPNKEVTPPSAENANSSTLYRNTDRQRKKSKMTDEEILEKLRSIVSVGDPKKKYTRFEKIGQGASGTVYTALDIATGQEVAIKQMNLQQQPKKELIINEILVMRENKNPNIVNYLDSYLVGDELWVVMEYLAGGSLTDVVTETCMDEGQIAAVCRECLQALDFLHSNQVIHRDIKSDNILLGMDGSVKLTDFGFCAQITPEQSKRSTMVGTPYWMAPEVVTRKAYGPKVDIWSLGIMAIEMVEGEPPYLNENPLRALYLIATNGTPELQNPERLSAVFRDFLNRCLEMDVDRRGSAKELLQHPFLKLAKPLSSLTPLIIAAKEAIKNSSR

[17] = target: Serine/threonine-protein kinase PAK 3 (Homo sapiens) (UniProt O75914); details: at 1 µM
[18] = target: Serine/threonine-protein kinase PAK 5 (Homo sapiens) (UniProt Q9P286); details: at 0.1 µM
[19] = target: Serine/threonine-protein kinase PAK 5 (Homo sapiens) (UniProt Q9P286); details: at 1 µM
[20] = target: Serine/threonine-protein kinase PAK 6 (Homo sapiens) (UniProt Q9NQU5); details: at 0.1 µM;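 note: mean PAK6 inhibition reported from the GSK PKIS screen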
Chain of Serine/threonine-protein kinase PAK 6 (Homo sapiens) (Q9NQU5 whole entry, looked up): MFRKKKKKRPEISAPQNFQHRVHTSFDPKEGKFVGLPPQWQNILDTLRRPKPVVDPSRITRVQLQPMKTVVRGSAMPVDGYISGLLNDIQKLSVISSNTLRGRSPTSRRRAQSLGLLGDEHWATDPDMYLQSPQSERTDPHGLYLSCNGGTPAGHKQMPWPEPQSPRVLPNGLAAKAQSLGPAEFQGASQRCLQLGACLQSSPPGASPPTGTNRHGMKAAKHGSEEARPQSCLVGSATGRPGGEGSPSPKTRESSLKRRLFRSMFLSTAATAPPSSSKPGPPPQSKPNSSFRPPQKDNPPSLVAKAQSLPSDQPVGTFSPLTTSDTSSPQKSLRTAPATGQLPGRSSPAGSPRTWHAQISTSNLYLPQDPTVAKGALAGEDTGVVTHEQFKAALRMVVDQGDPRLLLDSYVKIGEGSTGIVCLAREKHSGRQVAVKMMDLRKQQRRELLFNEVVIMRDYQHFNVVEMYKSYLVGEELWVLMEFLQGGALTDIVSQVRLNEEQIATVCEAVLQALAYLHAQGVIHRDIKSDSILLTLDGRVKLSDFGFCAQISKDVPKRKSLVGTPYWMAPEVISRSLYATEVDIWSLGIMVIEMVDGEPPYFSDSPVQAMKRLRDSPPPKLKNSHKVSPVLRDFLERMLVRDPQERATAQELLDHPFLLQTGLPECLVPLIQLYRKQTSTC

Chain of Dual specificity mitogen-activated protein kinase kinase 1 (Homo sapiens) (Q02750 whole entry): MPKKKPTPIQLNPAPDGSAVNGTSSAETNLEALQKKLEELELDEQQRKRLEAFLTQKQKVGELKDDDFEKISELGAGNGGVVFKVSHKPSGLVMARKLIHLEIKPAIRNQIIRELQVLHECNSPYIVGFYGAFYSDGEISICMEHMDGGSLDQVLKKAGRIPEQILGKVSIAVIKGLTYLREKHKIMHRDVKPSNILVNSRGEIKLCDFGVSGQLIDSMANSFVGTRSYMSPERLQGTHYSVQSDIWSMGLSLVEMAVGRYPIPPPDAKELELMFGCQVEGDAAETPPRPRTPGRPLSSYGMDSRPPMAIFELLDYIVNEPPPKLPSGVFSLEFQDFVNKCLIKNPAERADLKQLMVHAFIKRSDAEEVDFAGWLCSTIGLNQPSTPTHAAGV

| Compound | inhibition [1] [%] | inhibition [2] [%] | inhibition [3] [%] | inhibition [4] [%] | inhibition [5] [%] | inhibition [6] [%] | inhibition [7] [%] | inhibition [8] [%] | inhibition [9] [%] | inhibition [10] [%] | inhibition [11] [%] | inhibition [12] [%] | inhibition [13] [%] | inhibition [14] [%] | inhibition [15] [%] | inhibition [16] [%] | inhibition [17] [%] | inhibition [18] [%] | inhibition [19] [%] | inhibition [20] [%] |
| --- | --- | --- | --- | --- | --- | --- | --- | --- | --- | --- | --- | --- | --- | --- | --- | --- | --- | --- | --- | --- |
| CS(=O)(=O)CCNCc1ccc(-c2ccc3ncnc(Nc4ccc(OCc5ccccc5)cc4)c3c2)o1 | 6.76 | 2.75 | 2.72 | 5.38 | 5.67 | 3.24 | 3.52 | 5.36 | 3.74 | 0.02 | 1.34 | 6.85 | 5.65 | 0.34 | -0.94 | 3.86 | 3.33 | 3.91 | 2.57 | -3.53 |
| CCOc1ccc2c(-c3ccnc(Nc4cc(OC)cc(C(F)(F)F)c4)n3)cnn2n1 | 8.47 | 0.11 | 0.8 | 2.19 | 6.36 | 0.03 | 1.83 | -0.19 | 2.45 | 1.73 | 1.8 | 2.05 | 0.59 | -0.62 | 0.03 | -0.15 | -0.09 | 0.09 | 8.65 | -8.96 |
| CCn1c(-c2nonc2N)nc2cncc(C(=O)NCCNC)c21 | 11.3 | 4.81 | 3.62 | 7.39 | 10.8 | 3.84 | 6.56 | 5.96 | 7.27 | -3.72 | -4.29 | 6.24 | 7.29 | 1.98 | 2.75 | 5.11 | 5.12 | 3.97 | 7.69 | 0.36 |
| CNC(=O)c1sc(-n2cnc3cc(OC)c(OC)cc32)cc1OCc1ccccc1C(F)(F)F | 12.2 | 3.14 | 3.6 | 9.53 | 12.2 | 2.47 | 3.85 | 5.34 | 7.16 | -0.27 | 4.9 | 2.95 | 1.15 | 0.12 | 0.57 | 4.1 | 2.98 | 1.27 | 0.17 | -2.28 |
| Cc1c2ccc(N(C)c3ccnc(Nc4cccc(S(N)(=O)=O)c4)n3)cc2nn1C | 55.2 | 6.31 | 10.7 | 12.8 | 55.3 | 6.6 | 8.01 | 5.78 | 7.64 | -1.28 | -1.81 | 7.49 | 5.47 | 3.47 | 3.15 | 4.74 | 7.28 | 1.63 | -1.02 | 2.18 |
| O=C1Nc2ccccc2/C1=C1\CCc2cc(O)ccc21 | 66.8 | 7.68 | 9.97 | 17.6 | 58.9 | 20.8 | 58.5 | 15.1 | 52.4 | -4.52 | -7.51 | 7.55 | 7.72 | 2.86 | 3.05 | 5.7 | 6.44 | 0.23 | 1.47 | -1.41 |
| NS(=O)(=O)c1ccc(N/N=C2\C(=O)Nc3cccc(CCc4ccncc4)c32)cc1 | 16.9 | 1.96 | 3.3 | 4 | 10.8 | 31.3 | 48.9 | 20.1 | 29.8 | 10.5 | 9.93 | 1.58 | 2.13 | 0.84 | 0.54 | 0.06 | 0.66 | 1.07 | 3.39 | -5.12 |
| O=C(O[C@H]1CN[C@H](C#Cc2cc3ncnc(Nc4ccc(OCc5cccc(F)c5)c(Cl)c4)c3s2)C1)N1CCOCC1 | 8.44 | 6.24 | 5.74 | 6.37 | 9.94 | 4.18 | 8.15 | 5.87 | 6.61 | -0.22 | -0.1 | 8.7 | 7.32 | 1.91 | 2.46 | 6.61 | 6.74 | 6.46 | 0.44 | -7.35 |
